From PubChem BioAssay (EPA / NIEHS) come the findings set out here.

Molecules are shown by their SMILES. More than one record can exist for a structure, and the calls need not agree. The source made the active and inactive calls. The calls were made as follows: active = hit-call score of the fitted dose curve at least 0.9, where 1 is the maximum; inactive = score below 0.9.

What is called AC50 is the midpoint of the concentration-response curve, whichever way the signal moves.

The nature of the test: ATG_M_06_CIS: Attagene CIS-FACTORIAL HepG2 Assay for M06 Transcription Factor (Internal Marker) (AID 2282950). The note with it: HepG2 Attagene CIS-FACTORIAL M06 internal marker reporter; actives raise or lower the signal. As for the experimental part: ATG_CIS is a cell-based, multiplexed-readout assay that uses HepG2, a human liver cell line, with measurements taken at 24 hours after chemical dosing in a 24-well plate.ATG_M_06_CIS is one of 52 assay component(s) measured or calculated from the ATG_CIS assay. It is designed to make measurements of mRNA induction, a form of inducible reporter, as detected with fluorescence intensity signals by Reverse transcription polymerase chain reaction (RT-PCR) and Capillary electrophoresis technology.Data from the assay component ATG_M_06_CIS was analyzed into 1 assay endpoint. This assay endpoint, ATG_M_06_CIS, was analyzed with bidirectional fitting relative to DMSO as the negative control and baseline of activity. Using a type of inducible reporter, measures of mRNA for gain or loss-of-signal activity can be used to understand the background control at the transcription factor-level as they relate to the gene . Furthermore, this assay endpoint can be referred to as a secondary readout, because this assay has produced multiple assay endpoints where this one serves a background control function. To generalize the intended target to other relatable targets, this assay endpoint is annotated to the background measurement intended target family, where the subfamily is internal marker.
Human liver HepG2 cells are transiently transfected with multiple reporter transcription units (MRTUs) in 6-well plates using FuGene 6 reagent (Roche; 3 ml FuGene/1 mg DNA). The MRTU constructs are regulated by a cis-regulating element (promoter). […] A major difference between the CIS and TRANS system is that in CIS activities of endogenous TFs are measured, whereas the TRANS assay evaluates changes in activities of exogenous, chimeric NR-Gal4 proteins. […] At the end of 24 hour incubation, total RNA was isolated using TriZol reagent (Invitrogen). The isolated RNA is then reverse-transcribed using oligo(dT) primer and Mo-MLV reverse transcriptase (Invitrogen) with DNAse I (Ambion) treatment for 30 min. The one-tenth of the produced cDNA was amplified by PCR using Taq DNA polymerase (Invitrogen) and two reporter sequence-specific primers. The PCR products were fluorescently labeled by primer extension with 6-arboxyfluorescein (6-FAM) 5'-labeled reporter sequence-specific primer (2 min at 95 C, 20 s at 68 C and 10 min at 72 C) and these products were digested with 5U of HpaI (New England Biolabs) for 2h at 37 C. The fragments were purified using Qiaquick PCR columns (Qiagen), analyzed on an ABI 3130xL genetic analyzer (Applied Biosystems) with peak positions identified by using a set of X-rhodamine (ROX)-labeled MapMarker1000 molecular weight standards (BioVentures). The raw capillary electrophoresis data was processed using Attagraph software (Attagene).
`CN1CCN(c2ccccc2/C=C2\SCCN(c3ccc(Cl)c(Cl)c3)C2=O)CC1`: the compound was classed as inactive. With `CC(C)CCCCCCOC(=O)CCCCC(=O)OCCCCCCC(C)C`, the compound was classed as inactive. On the same count and under the same terms, then `Oc1cccc(O)c1`, with “inactive”; and `COCC(C)OCC(C)O` (stereo not given), with “inactive”; and `CCCCC(CC)COC(=O)CCCCC(=O)OCC(CC)CCCC` (stereo not given), with “inactive”.

As for `CCc1nn(C2CCCCC2)c2cc(C3(C#N)CCC(C(=O)O)CC3)ccc12` (stereo not given), the call was inactive. Still for that read-out and setting: next, `C=C(C)C(=O)OCCC(F)(F)C(F)(F)C(F)(F)C(F)(F)C(F)(F)C(F)(F)F`: “inactive”. Same read-out and setting: next, `CCc1ccc(CCOc2ccc(CC3SC(=O)NC3=O)cc2)nc1` (stereo not given): “inactive”; `OCCC(F)(F)C(F)(F)C(F)(F)C(F)(F)C(F)(F)C(F)(F)C(F)(F)C(F)(F)F`: “inactive”. In the case of `Cc1oc(-c2ccccc2)nc1CCOc1ccc(C[C@H](Nc2ccccc2C(=O)c2ccccc2)C(=O)O)cc1`, the call was inactive.

Consider `Oc1cc2ccccc2c2ccccc12`, for which the outcome was inactive. Still for that read-out and setting: then `O=C1OC2(c3ccccc31)c1cc(Br)c(O)c(Br)c1Oc1c2cc(Br)c(O)c1Br`, with “inactive”. Same read-out and setting: next, `O=C(O)Cc1cc(I)c(Oc2cc(I)c(O)c(I)c2)c(I)c1`: “inactive”; `CCN(CC)CCNc1ccc(CNC=O)c2sc3ccc(OC)cc3c(=O)c12`: “inactive”; `CCCCC[C@H](O)CC(=O)CCc1ccc(O)c(OC)c1`: “inactive”. Same read-out and setting: next, `NC(=O)N1C(=O)C(C(=O)c2cc(Cl)cs2)c2cc(F)c(Cl)cc21` (stereo not given): “inactive”; `CCCCCCCCCCCCCCCS(=O)(=O)Oc1ccccc1`: “inactive”; `Cc1ccc(S(=O)(=O)O)c(C)c1`: “inactive”. Regarding `COC(=O)CCCCC(=O)OC`, the result was inactive. Turning to `CC#C[C@]1(O)CC[C@H]2[C@@H]3CCC4=CC(=O)CCC4=C3[C@@H](c3ccc(N(C)C)cc3)C[C@@]21C`, the call was inactive. Regarding `CCC(=C(c1ccc(O)cc1)c1ccc(OCCN(C)C)cc1)c1ccccc1`, the AC50 was 11.7 µM (active) and the compound was classed as inactive. In the case of `CCCCCCCCC(=O)O`, the result was inactive. On the same count and under the same terms, next, `CC(C)(C)CC(C)(C)c1ccc(O)c(-n2nc3ccccc3n2)c1`: “inactive”.

In the case of `OC1CCC(C2CCCCC2)CC1` (stereo not given), the compound was classed as inactive.

On to `FC(F)(I)C(F)(F)C(F)(F)C(F)(F)C(F)(F)C(F)(F)I`, for which the compound was classed as inactive. Take `ClC1=C(Cl)C(Cl)(Cl)C(Cl)=C1Cl`: the compound was called inactive.

Turning to `c1ccc2cc3c(ccc4ccccc43)cc2c1`, the outcome was inactive. Same read-out and setting: then `CCCCOCCO`, with “inactive”; and `COc1cc(CCC(=O)CC(=O)CCc2ccc(O)c(OC)c2)ccc1O`, with “inactive”; and `C#C[C@]1(O)CC[C@H]2[C@@H]3CCC4=CC(=O)CC[C@@H]4[C@H]3CC[C@@]21C`, with “inactive”.

As for `NC(=O)N(O)[C@@H]1C=C[C@H](Oc2cccc(Oc3ccc(F)cc3)c2)C1`, the outcome was inactive. On the same count and under the same terms, then `CC(=O)CC(C)(C)O`, with “inactive”. For the compound `COCC(C)O` (stereo not given), the result was inactive. Turning to `O=C(O)c1ccccc1C(c1ccc(O)cc1)c1ccc(O)cc1`, the call was inactive. With `CCOC(=O)CC(O)(CC(=O)OCC)C(=O)OCC`, the compound was called inactive.

As for `CCCCCCCCOC(=O)CCCCCCCCC(=O)OCCCCCCCC`, the compound was called inactive.

In the case of `CC(C)(C)c1cc(C(C)(C)C)c(O)c(C(C)(C)C)c1`, the outcome was inactive.

For the compound `CC(C)(C)c1ccc(O)c(C(C)(C)C)c1`, the compound was classed as inactive.

As for `O=c1c(-c2ccc(O)cc2)coc2cc(O)ccc12`, the outcome was inactive.
